Source: PubChem BioAssay (National Center for Advancing Translational Sciences (NCATS))
Rows were chosen to be rich in hits. Some 19% of all compounds tested hit in one or more screens of this group.
DT40 TDP1 no CPT – qHTS for Inhibitors of human tyrosyl-DNA phosphodiesterase 1 (TDP1): qHTS in cells in absence of CPT | actives 15% (n = 420,000) | DT40 Tdp1-/- hTDP1 cells, no CPT, ATP luminescence, 48 h | Potency, µM (top dose mostly 46.2 µM), inactives show top-dose activity change, negative = growth inhibition, actives largely listed as inhibitors; note: potency is the fitted concentration of half-maximal effect; nearly all actives have a fitted effect of over 55% in size
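No-CPT arm: Tdp1-/-;hTDP1 DT40 cells (400/well) plus compounds, incubated ≥48 hr at 37 °C. Readout CellTiter-Glo luminescence.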
HT1080-NT tox – kills 2HG-producing HT-1080-NT fibrosarcoma cells | AID 686970 | actives 1.6% (n = 360,000) | Potency, µM (series often up to 46.1 µM), for inactives: top-dose activity, negative = less viability, usual class: cytotoxic | HT-1080-NT fibrosarcoma viability, CellTiter-Glo ATP luminescence, 48 h;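 note: NT is the 2HG producing partner of a matched IDH1 knockdown line; potency is the fitted concentration of half-maximal effect; 0% = DMSO-treated cells and -100% = media-only wells without cells; nearly all actives have a fitted effect of over 55% in size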
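Viability by CellTiter-Glo luminescence after 48 h compound exposure at 37C of HT-1080-NT cells (750/well, RPMI, 5% FBS). % activity scaled between DMSO wells and medium-only wells, then curve-fitted and categorized by curve class.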
ELG1 DNA repair – blocks ELG1-dependent DNA repair in HEK293T cells; HEK293T ELG1-luciferase reporter, luminescence, 16 h; DNA damage induced by 5-fluorouridine; actives 2.3% (n = 330,000); AID 504467; Potency, µM (series often up to 46.1 µM), for inactives: at the top dose activity change, negative = inhibition, usual class: inhibitors; note: potency is the fitted concentration of half-maximal effect; nearly all actives have a fitted effect of over 55% in size
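Luminescence from the luciferase reporter, measured 30 min after ONE-Glo reagent at room temperature, was the read-out. Beforehand, 2,000 cells per well were exposed for 16 hr at 37 °C to 5-fluorouridine together with compound or vehicle.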
IL-1B inflam inh – blocks inflammasome-driven IL-1 beta release | THP-1 LPS/ATP IL-1B secretion, AlphaLISA, 16 h; stronger effect = lower value | activity change, % at 57.5 µM | actives 4.7% (n = 360,000); in the data active = activity change below about -50%; inconclusive = mostly about -30% to -49%
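THP-1 cells pretreated 1 hr with compounds (up to 57.5 uM final), then stimulated with LPS (250 ng/mL final) plus ATP (1.25 mM final); secreted IL-1B measured by AlphaLISA after 16 hr, decreased signal indicating inhibition.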
DT40 TDP1 CPT – growth inhibition of DT40 Tdp1-/-;hTDP1 cells with camptothecin (screen for TDP1 inhibitors); chicken DT40 Tdp1-/-;hTDP1 cells + 20 nM CPT, ATP luminescence, 48 h; Potency, µM (highest dose often 46.2 µM), for the others: top-dose activity change, negative = growth inhibition, actives largely listed as inhibitors; actives 12% (n = 420,000); note: potency is the fitted concentration of half-maximal effect; nearly all actives have a fitted effect of over 55% in size
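Chicken DT40 Tdp1-/- cells complemented with human TDP1, 400 cells/well, exposed to compounds plus 20 nM camptothecin for at least 48 h at 37 C; viability read as ATP content by CellTiter-Glo luminescence.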
HT1080 IDH1KD tx – toxicity to HT-1080 IDH1 knockdown cells (counter line); HT-1080 IDH1 knockdown viability, ATP luminescence, 48 h; Potency, µM (titrated, usually from 46.1 µM), for the others: at the top dose activity, negative = toxicity, most hits filed as cytotoxic; actives 2% (n = 360,000); AID 686971;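 note: potency is the fitted concentration of half-maximal effect; 0% = DMSO wells and -100% = cell-free medium wells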
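Luminescent ATP read-out (CellTiter-Glo, 10 min at room temperature) after 48 h compound exposure at 37 °C gave viability of IDH1-knockdown HT-1080 cells. Activity was normalised to DMSO and cell-free wells, then fitted as concentration-response curves.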
* marks the source's active call; other numbers are inactive results; ? = inconclusive; / = not tested or not shown. Unless noted, calls come from the whole dose curve; as a rule, active = well fitted curve in the direction sought with a large enough effect; inconclusive = small, poorly fitted or top-dose-only effect, or another doubt; inactive = no such curve, though single readings can be large; an effect the other way counts as inactive or inconclusive. Unless noted, % is set by controls: 0 for no effect and ±100 for the full control effect.

SMILES	DT40 TDP1 no CPT	HT1080-NT tox	ELG1 DNA repair	IL-1B inflam inh	DT40 TDP1 CPT	HT1080 IDH1KD tx
COc1ccc(/C=C/C(=O)OCC(=O)NCCc2ccccc2)c(OC)c1	20.6µM*	4.7%	?	4.8	?	10.5%
COc1cc(=O)n2c(c1C(=O)N(C)Cc1nonc1C)CCN(Cc1c(F)cccc1F)CC2	-12.7%	/	/	/	0.7%	/
CC(C)C(=O)N1CCN(c2ccccc2NC(=S)NC(=O)c2ccco2)CC1	?	-0.3%	/	-2.3	16.4µM*	-6.8%
COc1ccc(-n2c(C)cc(C(=O)Cn3nnc4ccccc4c3=O)c2C)cc1	20.6µM*	?	5.7%	0.0	20.6µM*	?
Cc1cnc(-c2nc3ccccc3n2C(C(=O)Nc2c(C)cccc2C)C2CC2)cn1 (stereo unspecified)	?	14.7%	/	15.4	?	14.3%
COc1cc(C(=O)C(=O)N2CCN(c3ccc(C)cc3)CC2)cc2ccccc12	14.6µM*	5.7%	/	-2.6	14.6µM*	?
COc1ccc(N2CCN(CCCNC(=O)c3ccc4nc(N5CCCCC5)sc4c3)CC2)cc1	?	/	/	/	16.4µM*	/
O=S(=O)(c1ccc(F)cc1F)N1CCN(c2nc(-c3cccs3)nc3ccccc23)CC1	?	6.4%	/	/	?	16.3%
Cc1c(CC(=O)N2CCN(C(=O)C3COc4ccccc4O3)CC2)c(=O)oc2cc(O)cc(O)c12 (stereo unspecified)	-4.9%	-0.8%	?	-10.9	2.9%	1.8%
N#Cc1ccc(S(=O)(=O)N2CCCCC2c2cc(C(=O)NCc3cccnc3)no2)cc1 (stereo unspecified)	?	3.0%	/	-1.9	?	3.3%
O=C(CSc1nnnn1-c1ccc(O)cc1)c1cc2ccccc2o1	?	2.0%	?	5.4	13µM*	-3.4%
COc1ccc(-c2c(C#Cc3ccsc3)c3cc(-c4cccc5[nH]ccc45)ccc3n2C)cc1	18.4µM*	-5.1%	13.1%	-15.0	?	6.3%
COCc1nc2ccccc2n1Cc1cccc(C)c1	?	-2.9%	15.3%	18.8	?	-3.3%
COc1ccc(OC)c(-n2c(=O)c3ccccc3c3ccccc3c2=O)c1	-36.9%	-11.0%	?	-89.3*	-24.2%	0.6%
Cc1cc(=O)oc2cc(NC(=O)C(CCCN=C(N)N)NC(=O)OCc3ccccc3)ccc12 (stereo unspecified)	-5.4%	8.3%	0.0%	1.4	1.9%	13.6%
CCN(CC)CCOc1ccc2nc(N(C)C)sc2c1	?	0.5%	16.1%	20.9	?	4.2%
O=[N+]([O-])c1ccc(-c2nc(Cl)c3c(n2)CCCC3)o1	16.4µM*	-5.5%	/	-93.8*	9.2µM*	?
Cc1occc1C(=O)Nc1cccc(C(F)(F)F)c1	?	4.3%	10.7%	-2.4	?	11.3%
CCOc1ccccc1NC(=O)CSc1ncc2c(n1)-c1ccccc1N(CC)S2(=O)=O	16.4µM*	/	/	/	23.1µM*	/
O=C(c1cccc(F)c1)N1CCC2(CC1)CCN(c1ccncc1)CC2	18.4µM*	/	/	/	7.31µM*	/
COC(=O)c1sccc1S(=O)(=O)N(CC(=O)Nc1ccccc1)c1ccccc1	?	/	/	/	-15.0%	/
CCOC(=O)N1CCN(S(=O)(=O)Cc2ccccc2)CC1	5.4%	9.4%	-2.1%	-2.8	1.7%	4.9%
CC(C)NC(=O)Cn1nnc(-c2ccccc2)c1COc1ccc2ccccc2c1	?	-27.4%	/	-17.6	14.6µM*	-12.0%
COc1ccc(C(=O)NC(=S)NNC(=O)c2cccc(C)c2)cc1	23.1µM*	-21.6%	/	40.3	25.9µM*	?
COc1ccc(C(C)=O)cc1CSC(=N)N	-25.7%	0.3%	2.7%	-8.6	?	0.7%
SMILES	DT40 TDP1 no CPT	HT1080-NT tox	ELG1 DNA repair	IL-1B inflam inh	DT40 TDP1 CPT	HT1080 IDH1KD tx
COc1ccc(C(=O)OC(COc2ccccc2)Cn2ccnc2)cc1 (stereo unspecified)	?	-12.9%	18.1%	-90.0*	-12.4%	-14.7%
O=C1NC[C@H](Cc2ccccc2)N(C[C@H]2CCCN2C[C@H](Cc2ccccc2)N2C[C@H](Cc3ccc(O)cc3)N(CC3CCCCCC3)C(=O)C2=O)C1=O	?	?	/	0.0	?	?
CC(C)(C)N1CC(C(=O)Nc2cccc(Cl)c2Cl)CC1=O (stereo unspecified)	-6.6%	-9.1%	-1.5%	-69.4*	25.8%	-0.6%
COC(=O)c1c(-c2cccs2)csc1NC(=O)COc1ccccc1	20.6µM*	/	/	/	16.4µM*	/
COc1ccc(N2CCN(C(=O)c3cc(S(=O)(=O)N4CCCCCC4)ccc3OC)CC2)cc1	16.4µM*	0.0%	-9.9%	-9.4	?	2.8%
COC(=O)c1ccc(/C=C2/SC(=S)N(CCCC(=O)Nc3ccccn3)C2=O)cc1	20.6µM*	-10.7%	?	3.7	20.6µM*	?
CCC1(C)Cc2c(sc3c2c(=O)n(C)c2nnc(SCc4ccccc4)n32)CO1 (stereo unspecified)	?	3.2%	-0.2%	-2.3	18.4µM*	-3.0%
COc1ccccc1N(CN1C(=O)c2ccccc2C1=O)C(=O)c1cccc(C)c1	?	24.6%	?	-7.4	20.6µM*	13.9%
COc1ccc(CCN(C)C2CCCN(C(=O)Cn3cnnn3)C2)cc1OC (stereo unspecified)	-3.3%	-5.7%	15.8%	0.0	-12.1%	2.0%
O=Nc1[nH]c(=O)c(/C=C(\O)c2ccccc2)nc1NO	16.4µM*	?	18.2%	-22.1	?	?
CN(C)CCCCCCNc1nccc(N2CCN(C)CC2)n1	20µM*	/	/	/	10µM*	/
COc1ccc(OCc2nnc(SCC(=O)Nc3ccccc3F)o2)cc1	3.3%	1.9%	-4.6%	11.8	5.3%	4.2%
CCc1ccc(NC(=O)c2cc(S(=O)(=O)N3CCCCCC3)ccc2F)cc1	18.4µM*	/	/	/	?	/
Cn1c(=O)c([N+](=O)[O-])c(N2CCN(Cc3ccc4c(c3)OCO4)CC2)c2ccccc21	8.2µM*	-17.8%	?	-22.2	13µM*	-15.8%
COc1ccc(CCNC(=S)NC(=O)c2ccccc2)cc1C	?	-6.2%	13µM*	-27.6	?	1.3%
